Results reported in PubChem BioAssay AID652057 (Broad Institute, 2013).
About 1,000 (71%) of roughly 1,400 compounds were called active. The rule behind the calls is not given here. The set was probably picked from earlier hits. The list is a sample of the results. Entries with a potency or affinity are not part of this list.

Assay: blockers of HIV-1 envelope-mediated cell-cell fusion – cherry-pick, dose response (AID 652057)
Conditions: HeLa-JRFL Env/CEM21 cell fusion, luciferase; series mostly up to 35 µM; activity change, negative = inhibition: at the top concentration

Activity change, negative = inhibition, inactive:
Cc1ccc(C(=O)NCc2ccccn2)cc1S(=O)(=O)N1CCCCC1 12.6%
CCCn1c(=S)[nH]c2cc(C(=O)N3CCCC(C(=O)OCC)C3)ccc2c1=O (centres undefined) -17.7%
CN(C(=O)c1cccc(NC(=O)Cc2cccc(NC(=O)C3CCCN(C(=O)C4CCC4)C3)c2)c1)C1CCC1 (centres undefined) 44.8% [at 16 µM]
COc1ccc(S(=O)(=O)NC[C@@H]2CC[C@H]3[C@H](CN3Cc3cc(F)ccc3F)O2)cc1 -7%
COCC(C)n1c(-c2ccc3c(c2)NC(=O)CO3)csc1=Nc1ccc(OC(F)F)cc1 (centres undefined) -24.6%
C[C@@H]1CN([C@H](C)CO)C(=O)c2cccc(NS(=O)(=O)c3cn(C)cn3)c2O[C@H]1CN(C)C(=O)Nc1ccc(F)cc1 8.94%
O=C(N/N=C/c1ccc(-n2ccnc2)cc1)c1cccs1 64.2%
Cc1ccc(NC(=O)c2ccc(CN3CCc4ccccc4C3)cc2)cc1 33%
O=C(Nc1ccc(S(=O)(=O)N2CCCC2)cc1)c1ccc(CN2CCOCC2)cc1 -13.4%
C=C(C)CN(CC)c1nc(N)c2c(N)nc3c(c2c1C#N)CC(=O)N3C12CC3CC(CC(C3)C1)C2 -26.7%
CCc1nc(N2CCCCC2C)c2oc3ccccc3c2n1 (centres undefined) -10.6%
CCOc1ccc2c(c1)-c1c(ssc1=S)C(C)(C)N2C(=O)c1ccco1 23.5%
O=C(COC(=O)c1cccc(S(=O)(=O)N2CCOCC2)c1)NCc1ccccc1 0.395%
Cc1ccccc1OCCCCn1cnc2ccccc21 46.1% [at 15 µM]
CC(C)OCCCNc1ncnc2c1[nH]c1ccccc12 -15%
COCC(=O)Nc1ccc2c(c1)C(=O)N(C)C[C@@H](OC)[C@H](C)CN(C(C)=O)[C@H](C)CO2 -9.74%
CCN(CC)CCN(C(=O)c1cc(Cl)sc1Cl)c1nc2cc3c(cc2s1)OCO3 35.1%
CCS(=O)(=O)N[C@H]1CC[C@@H](CC(=O)NCc2ccc(Cl)cc2)O[C@@H]1CO 22.3%
COc1cccc(CNC(=O)C[C@@H]2C=C[C@H](NC(=O)C3CCC3)[C@H](CO)O2)c1 45.5%
O=C(C[C@H]1C[C@@H]2c3cc(NC(=O)C4CCOCC4)ccc3O[C@@H]2[C@@H](CO)O1)NCc1ccccc1F 14%
COc1ccccc1CNC(=O)C[C@H]1C[C@@H]2c3cc(NC(=O)c4cccnc4)ccc3O[C@@H]2[C@@H](CO)O1 -4.17%
O=C(C[C@@H]1C=C[C@@H](NC(=O)Nc2ccc3c(c2)OCO3)[C@H](CO)O1)NCc1ccc(F)cc1 -6.97%
O=C(Nc1cccc(F)c1)N[C@@H]1CC[C@H](CCNS(=O)(=O)c2cccc(Cl)c2)O[C@@H]1CO 42.4%
C[C@@H]1CN([C@H](C)CO)C(=O)c2cccc(NS(=O)(=O)c3ccc(Cl)cc3)c2O[C@H]1CN(C)CC1CCCCC1 56.1% [at 30 µM]
COC(=O)c1ccc(NC(=O)c2ccc(CN3CCOCC3)cc2)cc1 12.6%
OC1(c2ccc(OC(F)F)cc2)CSC(=Nc2cccnc2)N1C1CC1 (centres undefined) -12.4%
Cc1cc(Cl)c(S(=O)(=O)N2CCCC2)cc1OCC(=O)NC1CCCCC1 -17.4%
CN(C)S(=O)(=O)c1ccc(C(=O)Nc2nc(-c3cccs3)cs2)cc1 7.84%
COCCCn1c(-c2ccc(S(=O)(=O)N3CCOCC3)cc2)csc1=Nc1ccccc1 3.27%
COCC(=O)Nc1ccc2c(c1)C(=O)N(C)C[C@@H](OC)[C@@H](C)CN(C)[C@H](C)CO2 24.4%
CCCC(=O)Nc1ccc2c(c1)C(=O)N(C)C[C@@H](OC)[C@@H](C)CN(Cc1nccs1)[C@@H](C)CO2 -10.4%
C=CC[n+]1c(-c2ccc(C)cc2)csc1NNC(=O)Nc1ccccc1 -18.4% [at 16 µM]
NC(=S)c1ccc(OCCCc2ccccc2)cc1 19.6%
O=C1c2cccc(OCc3ccc(F)cc3)c2CCN1Cc1ccccc1 -36.6%
O=C(C[C@H]1C[C@@H]2c3cc(NC(=O)C4CCC4)ccc3O[C@@H]2[C@@H](CO)O1)NCc1ccc2c(c1)OCO2 24.8%
C=CCOc1c(Br)cc(CNc2ccc(NC(=O)C(C)C)c(OC)c2)cc1OC 15.3%
CC1(C)N=C(N)N=C(N)N1CCCCc1ccccc1 -26.4%
COc1cc(-c2c(-c3cc(OC)c(OC)c(OC)c3)noc2C)ccc1F 54.8%
O=C(CNC(=O)c1cccc(-n2cccc2)c1)Nc1ccccc1Br 5.83%
COc1ccccc1S(=O)(=O)Nc1ccc2c(c1)C(=O)N(C)C[C@@H](OC)[C@@H](C)CN[C@@H](C)CO2 11.4%
CCCNC(=O)C[C@H]1C[C@H]2c3cc(NC(=O)CN(C)C)ccc3O[C@H]2[C@@H](CO)O1 15.8%
COc1ccc(NC(=O)c2ccc(Cl)c(S(=O)(=O)N3CCc4ccccc4C3)c2)cn1 -27.9%
O=C(Nc1ccc(F)cc1)Nc1ccc2c(c1)[C@@H]1C[C@H](CC(=O)N3CCCCC3)O[C@@H](CO)[C@@H]1O2 -5.66%
COc1ccccc1Oc1ccc(S(=O)(=O)NCc2ccccn2)cc1 -14.1%
O=C(Nc1ccc(Oc2ccccc2)cc1)c1csc([C@H]2C[C@H](O)[C@@H](CO)O2)n1 -10.4%
COc1ccc(OC)c(-c2cc(C(=O)Nc3c(C)nn(Cc4ccc(Cl)cc4)c3C)no2)c1 -26%
CCCCS(=O)(=O)N1CCN(C(=O)C(=O)c2cccc(C(F)(F)F)c2)CC1 10.8%
CCS(=O)(=O)Nc1ccc2c(c1)C(=O)N(C)C[C@H](OC)[C@@H](C)CN(C(=O)C1CCC1)[C@H](C)CO2 12.2%
CN(C)Cc1cn(CC[C@@H]2CC[C@H](N)[C@H](CO)O2)nn1 24.1%
Nc1nonc1C(=O)NCCNCc1cc(Br)ccc1OCc1ccccc1F -12.6%
CN1CCN(C(=O)C[C@H]2C[C@@H]3c4cc(NS(C)(=O)=O)ccc4O[C@@H]3[C@H](CO)O2)CC1 9.51%
CCCCOc1ccc(S(=O)(=O)Nc2cccnc2)cc1 6.53%
O=C(Nc1ccc(C(=O)OC2CCCCC2)cc1)c1ccncc1 13.6%
C[C@H]1CN([C@@H](C)CO)C(=O)c2cccc(NC(=O)c3ccncc3)c2O[C@@H]1CN(C)C(=O)Nc1cccc2ccccc12 0.94%
C[C@H](CO)N1C[C@H](C)[C@@H](CN(C)C(=O)Nc2cccc3ccccc23)OCCCC[C@H](C)Oc2ccc(N(C)C)cc2C1=O -30.6%
O=C(C[C@@H]1C[C@H]2c3cc(NC(=O)Nc4ccccc4)ccc3O[C@H]2[C@H](CO)O1)NCc1cccnc1 -1.52%
O=C(NCc1cccnc1)c1c[nH]c2cc3c(cc2c1=O)OCCO3 47.4%
COc1cc(CSc2nnnn2-c2ccc(C)cc2)cc(OC)c1OC -1.13%
c1ccc2c(c1)ncn2CCCCOc1ccc2c(c1)CCC2 1.92% [at 16 µM]
Cc1ccc(Cn2ncc3c(N4CCN(Cc5ccc(Cl)cc5)CC4)ncnc32)cc1 -11.6%
COc1ccc(C)cc1NC(=O)CCNS(=O)(=O)c1ccc2c(c1)CC(C)N2C(C)=O (centres undefined) -12.8%
CCOC(=O)C1CCN(C(=O)c2ccc3c(c2)C(=O)N(c2ccccc2C)C3=O)CC1 35.1%
COc1ccc(OCC(=O)Nc2ccccc2N2CCCCC2)cc1 39.9%
OCC[C@@H]1C[C@@H](O)[C@H](O)[C@]2(OCc3ccccc32)O1 -4.52%
Cc1ccc(Cn2ncc3c(N4CCN(c5ccc(C)cc5)CC4)ncnc32)cc1 35%
c1ccc2c(c1)CCN(c1ncnc3c1[nH]c1ccccc13)C2 2.06%
CC(=O)c1ccc(S(=O)(=O)N2CCN(c3nc4c(C)c(C)ccc4cc3C#N)CC2)cc1 -11.1%
O=C(C[C@H]1C[C@@H]2c3cc(NC(=O)C4CCC4)ccc3O[C@@H]2[C@@H](CO)O1)NCC(F)(F)F 9.8%
CCOC(=O)C1CCCN(Cc2nc(N)nc(Nc3ccc(OC)cc3)n2)C1 (centres undefined) -0.574%
CC(=O)C1=C(C)NC(=S)NC1c1ccccc1 (centres undefined) 13.6%
COC(=O)[C@@]1(Cc2ccc(F)cc2)[C@H]2c3cc(C(=O)N(C)C)n(CCO)c3C[C@H]2CN1C(=O)c1ccccc1 13.3%
N#CCSc1nnc(-c2sc3ccccc3c2Cl)o1 -11.7%
CO[C@H]1CN(C)C(=O)c2cc(NC(C)=O)ccc2OC[C@@H](C)N(Cc2nccs2)C[C@H]1C 20.8%
CO[C@H]1CN(C)C(=O)c2cc(NS(=O)(=O)c3ccc(Cl)cc3)ccc2OC[C@@H](C)N(C)C[C@@H]1C 19.1%
CCNC(=O)C[C@@H]1CC[C@@H]2[C@H](COC[C@@H](O)CN2C(=O)c2ccccn2)O1 -7.64%
CCCNC(=O)C[C@H]1C[C@H]2c3cc(NC(=O)Cc4ccncc4)ccc3O[C@H]2[C@H](CO)O1 0.858%
CCCNC(=O)C[C@@H]1C[C@@H]2c3cc(NC(=O)Cc4ccncc4)ccc3O[C@@H]2[C@H](CO)O1 5.24%
CN(C)C(=O)C[C@H]1C[C@@H]2c3cc(NS(=O)(=O)c4ccc(F)cc4)ccc3O[C@@H]2[C@@H](CO)O1 14.9%
CN(C)C(=O)C[C@@H]1C[C@H]2c3cc(NS(=O)(=O)c4ccc(F)cc4)ccc3O[C@H]2[C@H](CO)O1 37.5%
CS(=O)(=O)Nc1ccc2c(c1)[C@H]1C[C@H](CC(=O)NCc3ccc(-c4ccccc4)cc3)O[C@H](CO)[C@H]1O2 -12.4%
COCCNC(=O)C[C@@H]1C[C@H]2c3cc(N(C)C)ccc3O[C@H]2[C@@H](CO)O1 14.4% [at 16 µM]
CS(=O)(=O)Nc1ccc2c(c1)[C@H]1C[C@@H](CC(=O)NCCN3CCCCC3)O[C@@H](CO)[C@H]1O2 18.3%
O=C(C[C@@H]1C[C@H]2c3cc(NC(=O)C4CCOCC4)ccc3O[C@H]2[C@@H](CO)O1)NCc1ccccc1 6.66%
CS(=O)(=O)Nc1ccc2c(c1)[C@@H]1C[C@@H](CC(=O)N3CCc4ccccc4C3)O[C@H](CO)[C@@H]1O2 16.9%
O=C(C[C@@H]1C[C@@H]2c3cc(NC(=O)C4CCC4)ccc3O[C@@H]2[C@@H](CO)O1)NCc1ccc2c(c1)OCO2 -14.9%
CS(=O)(=O)Nc1ccc2c(c1)[C@H]1C[C@H](CC(=O)N3CCc4ccccc4C3)O[C@H](CO)[C@H]1O2 4.05%
O=C(C[C@H]1C[C@@H]2c3cc(NC(=O)C4CCOCC4)ccc3O[C@@H]2[C@H](CO)O1)NCc1ccccc1 -0.474%
COC(=O)C[C@@H]1C[C@H]2c3cc(NS(=O)(=O)c4cccc(OC)c4)ccc3O[C@H]2[C@@H](CO)O1 53.6%
O=C(C[C@@H]1C[C@@H]2c3cc(NC(=O)c4ccc5c(c4)OCO5)ccc3O[C@@H]2[C@@H](CO)O1)NCc1ccc(Oc2ccccc2)cc1 -9.82% [at 30 µM]
